# Screens from PubChem BioAssay.
# Rows were chosen to be rich in hits. Some 7.4% of all compounds tested hit in one or more screens of this group.
# TSHR agonist: qHTS Assay for Agonists of the Thyroid Stimulating Hormone Receptor | Thyrotropin receptor (Homo sapiens), P16473 | HEK293-CNG-TSHR cells (CNG channel as cAMP sensor), membrane potential dye, cAMP | Potency, µM (series often up to 57.1 µM), for the others: at the highest dose activation, actives largely listed as activators | actives 0.48% (n = 73,000) | AID 926, 2007; active = well fitted activation curve with a large enough effect in the main read-out, with a control signal flat, not every such curve was filed as active; inconclusive = small, poorly fitted or top-dose-only effect, or a change in a side signal; inactive = no such curve, though single readings can be large or run the other way; % of control where 0% means no effect;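 note: the control signal comes from parental cells without the receptor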
#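 cAMP rise detected as CNG-channel membrane depolarization by fluorescent dye (emission 590 nm), 30 min after compound, following 60 min dye loading containing 100 uM RO 20-1724 at room temperature. Cells: TSHR/CNG HEK 293, with parental CNG HEK 293 as control.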
# ERK AVP block: qHTS Assay for Inhibitors of the ERK Signaling Pathway using a Homogeneous Screening Assay. HEK293-V1b, vasopressin-stimulated pERK AlphaScreen. Potency, µM (titrated, usually from 57.5 µM), inactives show at the top dose activity, negative = inhibition, usual class: inhibitors. actives 0.99% (n = 72,000); note: % is set by controls: 0 for no effect and ±100 for the full control effect; nearly all actives have a fitted effect of over 55% in size
#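 Phosphorylated ERK1/2 detected via AlphaScreen bead proximity in lysates of V1b-expressing HEK293 cells given 25 nM vasopressin for 5 min after 30 min compound exposure (37 °C). AC50 from Hill equation; basal DMSO 0%, vasopressin 100%.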
# CRE Fsk mod: Cell signaling CRE-BLA (Fsk stim); CHO CRE-bla reporter (cAMP response element driving beta-lactamase), forskolin EC10, beta-lactamase ratio; Potency, µM (series often up to 38.2 µM), inactives show top-dose activity change, negative = inhibition, hits mostly activators; actives 2.5% (n = 71,000); AID 662, 2007; active = well fitted activation curve with a large enough effect in the signal ratio, with a control signal flat, not every such curve was filed as active; inconclusive = small, poorly fitted or top-dose-only effect, or effect the other way, or a change in a side signal; the % refers to the signal ratio; note: % of control where 0% means no effect
#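 CRE-bla CHO cells stimulated with EC10 NKH 477 (water-soluble forskolin) and compound titrations, 3 h at 37C; beta-lactamase read with CCF4 after 2 h at room temperature. Activity from 460/530 nm emission ratio, AC50 values for positive or negative modulation.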
# HEK293 cAMP ctrl: qHTS Assay for Agonists of the Thyroid Stimulating Hormone Receptor: Activators of Intracellular cAMP Concentrations in Parental HEK 293 | parental HEK293 CNG cAMP sensor, membrane potential fluorescence | Potency, µM (highest dose often 57.1 µM), for inactives: top-dose activation, actives largely listed as activators | actives 2.5% (n = 73,000); note: % of control where 0% means no effect; nearly all actives have a fitted effect of over 55% in size
#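 Parental HEK 293 cells stably expressing a cAMP-gated CNG channel were loaded with membrane potential dye containing 100 uM RO 20-1724 for 60 min. Compound added for 30 min; depolarization read as fluorescence intensity at 590 nm.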
# Tau fil binding: qHTS Assay for Tau Filament Binding | Microtubule-associated protein tau (Homo sapiens), P10636 | recombinant tau filaments, thioflavin S fluorescence, 15 h; filaments grown with octadecylsulfate alongside compound | Potency, µM (top dose mostly 57.1 µM), inactives show at the highest dose activity change, negative = inhibition | actives 2% (n = 71,000);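 note: % is set by controls: 0 for no effect and ±100 for the full control effect; actives lower thioflavin S fluorescence by blocking filaments or displacing dye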
#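 Read-out: ThS fluorescence, 450 nm excitation/510 nm emission; lower signal marks blocked filament formation or displaced dye. Tau at 1 uM with 30 uM ODS, 10 uM ThS, 5 mM DTT, 100 mM NaCl, 10 mM HEPES pH 7.4; 15 h, 37 C.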
# The depositor's hits bear a star; i = inactive; ? = inconclusive; nt = no result shown; [ ] = another dose, or the depositor's remark. Unless noted, calls come from the whole dose curve; as a rule, active = well fitted curve in the direction sought with a large enough effect; inconclusive = small, poorly fitted or top-dose-only effect, or another doubt; inactive = no such curve, though single readings can be large; an effect the other way counts as inactive or inconclusive. Potency is the fitted concentration of half-maximal effect.
SMILES,TSHR agonist,ERK AVP block,CRE Fsk mod,HEK293 cAMP ctrl,Tau fil binding
COCCCn1c(=N)c(C(=O)NCc2ccc3c(c2)OCO3)cc2c(=O)n3cccc(C)c3nc21,-10%,-4%,-6%,-5%,3.2µM*
COc1ccc(OC)c(NC(=O)CSc2nnc(-c3ccco3)n2-c2ccccc2)c1,24%,-24%,2.5µM*,26%,79%
OC(COc1ccc2cc(Br)ccc2c1)CN1CCN(c2ccccn2)CC1 (configuration not stated),12%,25µM*,-4%,18%,12%
CS(=O)(=O)Nc1cccc(-c2ccc3ncnc(NCCN4CCOCC4)c3c2)c1,2%,-27%,?,8%,4%
CSc1nc(N)nc(SCC(=O)c2ccccc2)c1C#N,-3%,-26%,3.2µM*,-1%,21%
O=c1oc2c3c4c(cc2s1)CCCN4CCC3,-2%,?,3%,-5%,25µM*
CN1CCN(CC(=O)N2c3ccccc3Sc3cc4ccccc4cc32)CC1,10%[11.4 µM],1%[11.5 µM],4%[7.6 µM],23%[11.4 µM],-3%[11.4 µM]
COc1ccc(Oc2ncc3nc(-c4cccc(C#N)c4)c(=O)n(Cc4cccc(OC)c4)c3n2)cc1,?,-7%,10%,25µM*,10µM*
CN1CCc2c(sc3c2c(=O)n(-c2ccccc2)c2nnc(SCc4ccc(Cl)cc4)n32)C1,3%,-28%,27%,7%,3.2µM*
COC(=O)[C@@]1(Cc2ccccc2)[C@H]2c3cc(C(=O)N4CCCC4)n(Cc4ccc(S(C)(=O)=O)cc4)c3C[C@H]2CN1C(=O)c1ccccc1,?,25%,-27%,7.9µM*,8%
COc1cc(/C=C\C(=O)CC(=O)/C=C\c2ccc(O)c(OC)c2)ccc1O,?,nt,?,-36%,252%
Nc1nn(S(=O)(=O)c2cccc3nsnc23)cc1-c1ccc(Br)cc1,-16%,?,-2%,-18%,16µM*
CN1C(=O)CSc2ccc(NC(=O)Nc3ccccn3)cc21,nt,?,-19%,-6%,10µM*
Cc1nc(CC(=O)Nc2nc(-c3ccccc3)cs2)cs1,14%,13%,3%,28%,-2%
Cc1cc(N2CCN(c3ccccn3)CC2)n2c(nc3ccccc32)c1C#N,?,-14%,?,2µM*,9%
COc1ccc(-c2cc(=O)c3ccccc3o2)cc1,nt,-6%,nt,nt,nt
CCOC(=O)c1c(NC(=O)c2cccs2)sc2c1CCC2,2%,6%,3.2µM*,0%,243%
CC(C)COC(=O)n1c(SCC(=O)N(C)C)nc2ccccc21,?,-18%,13µM*,?,10%
CCOC(=O)c1c(OCC)[nH]c2c1cc(O)c1ccccc12,-17%,25µM*,6%,-22%,-22%
O=C1c2ccccc2[C@@H]([C@@H]2c3ccccc3C(=O)c3cc(Br)ccc32)c2ccc(Br)cc21,-4%[11.4 µM],?,9%[7.6 µM],6%[11.4 µM],-6%[11.4 µM]
Cc1nn(-c2ccccc2)c(C)c1C(=O)OCC(=O)NCc1ccco1,6%,9%,-7%,12%,3%
CCN1C(=O)CC(n2c(C)nc3ccccc32)C1=O (configuration not stated),-1%,-14%,?,4%,7%
Nc1nonc1-c1nc2ccccc2n1CC(=O)NC1CCCC1,?,3%,?,6.3µM*,91%
CSCCOC(=O)c1[nH]c2c(c1C)C(=O)CC(c1ccco1)C2 (configuration not stated),9%,?,7.9µM*,25%,26%
O=C(NCc1ccc2c(c1)OCO2)c1ccccn1,2%,-3%,-3%,12%,-10%
Cc1oc(-c2ccc(F)cc2)cc1-c1nn2c(-c3ccoc3C)nnc2s1,?,?,?,16µM*,58%
CCc1ccc(N/C(SC)=C(/C#N)C(N)=O)cc1,-1%,-18%,1%,24%,-3%
